Measured values as given in PubChem BioAssay (NCATS).
Several values for one entry are separate records, joined by “and”; a condition that tells them apart may be missing. Equal values may be shown once. Results filed as inconclusive are left out. A structure can be active in one record and inactive in another. Activity calls are given as the source filed them. The call rests on the fitted dose curve; in most records, active means well fitted curve in the direction sought with a large enough effect; inconclusive means small, poorly fitted or top-dose-only effect, or another doubt; inactive means no such curve, though single readings can be large; an effect the other way counts as inactive or inconclusive.

Key:
MKL-2 = assay: qHTS assay to identify novel small-molecules to repurpose for Merkel cell carcinoma treatment (AID 1296009); conditions: MCC and control cell lines, CellTiter-Glo viability, 72 h; series mostly up to 46 µM; further: nearly all actives have a fitted effect of over 60% in size
How it was run: (§1)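 72 hr, 37 degree celsius; NPC 8-pt / MIPE 11-pt dose response; compound pinned in DMSO; CellTiter-Glo, 10 min RT, luminescence; normalized to no-cell and DMSO controls.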

UISO = assay: as above; conditions: MCC and control cell lines, CellTiter-Glo viability, 72 h; series mostly up to 46 µM
How it was run: as §1

WaGa = assay: as above; conditions: MCC and control cell lines, CellTiter-Glo viability, 72 h; series mostly up to 46 µM
How it was run: as §1

C33A = assay: Primary qHTS to identify gynecologic anti-cancer compounds using libraries of approved drugs and bioactive compounds (AID 1345084); conditions: Gynecologic cancer cell panel viability, ATPlite luminescence, 48 h; series mostly up to 57.5 µM; further: nearly all actives have a fitted effect of over 55% in size
How it was run: (§2)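 ATP-based viability (ATPlite), 1,000 cells/well, 16 h pre-incubation, 48 h compound at 37 C, 5% CO2, 15 min RT before read.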

Es-2 = assay: as above; conditions: Gynecologic cancer cell panel viability, ATPlite luminescence, 48 h; series mostly up to 57.5 µM
How it was run: as §2

HeLa = assay: as above; conditions: Gynecologic cancer cell panel viability, ATPlite luminescence, 48 h; series mostly up to 57.5 µM
How it was run: as §2

Hek293T = assay: as above; conditions: Gynecologic cancer cell panel viability, ATPlite luminescence, 48 h, control line for the selectivity index; series mostly up to 57.5 µM
How it was run: as §2

JEG-3 = assay: as above; conditions: Gynecologic cancer cell panel viability, ATPlite luminescence, 48 h; series mostly up to 57.5 µM
How it was run: as §2

OV90 = assay: as above; conditions: Gynecologic cancer cell panel viability, ATPlite luminescence, 48 h; series mostly up to 57.5 µM
How it was run: as §2

Tov-21-G = assay: as above; conditions: Gynecologic cancer cell panel viability, ATPlite luminescence, 48 h; series mostly up to 57.5 µM
How it was run: as §2

Tov112D = assay: as above; conditions: Gynecologic cancer cell panel viability, ATPlite luminescence, 48 h; series mostly up to 57.5 µM
How it was run: as §2

[1] = Drug repurposing screens with cells derived from glioblastoma tumor samples (AID 1345199); conditions: GBM patient neurospheres viability, ATP luminescence, 48 h; further: nearly all actives have a fitted effect of over 40% in size; on activity, negative = cell killing: on the % scale 0 is the no-effect control and ±100 the full control effect
How it was run: (§3)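 Four patient lines of CD133+ GBM neurospheres were screened at several concentrations; hits were retested in those lines plus three slower-growing GBM lines, using 48-hour treatment and ATP-based viability.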

CAOV3 = assay: Primary qHTS to identify gynecologic anti-cancer compounds using libraries of approved drugs and bioactive compounds (AID 1345084); conditions: Gynecologic cancer cell panel viability, ATPlite luminescence, 48 h; series mostly up to 57.5 µM; further: nearly all actives have a fitted effect of over 55% in size
How it was run: as §2

CASKI = assay: as above; conditions: Gynecologic cancer cell panel viability, ATPlite luminescence, 48 h; series mostly up to 57.5 µM
How it was run: as §2

PA-1 = assay: as above; conditions: Gynecologic cancer cell panel viability, ATPlite luminescence, 48 h; series mostly up to 57.5 µM
How it was run: as §2

SKOV3 = assay: as above; conditions: Gynecologic cancer cell panel viability, ATPlite luminescence, 48 h; series mostly up to 57.5 µM
How it was run: as §2

astro = assay: Drug repurposing screens with cells derived from glioblastoma tumor samples (AID 1345199); conditions: viability, ATP luminescence, 48 h; series mostly up to 45.9 µM; further: nearly all actives have a fitted effect of over 40% in size; on activity, negative = cell killing: on the % scale 0 is the no-effect control and ±100 the full control effect
How it was run: as §3

MKL-1 = assay: qHTS assay to identify novel small-molecules to repurpose for Merkel cell carcinoma treatment (AID 1296009); conditions: MCC and control cell lines, CellTiter-Glo viability, 72 h; series mostly up to 46 µM; further: nearly all actives have a fitted effect of over 60% in size
How it was run: as §1

[2] = qHTS assay to identify inhibitors of the type 1 interferon - major histocompatibility complex class I in skeletal muscle: Counter screen cell viability and HiBit confirmation (AID 1347412); conditions: iHSKM muscle cells + IFN-b, HiBiT or CellTiter-Glo, 24 h; HiBiT; further: nearly all actives have a fitted effect of over 60% in size
How it was run: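 HLA-B*08:01–HiBiT knock-in immortalized human myoblasts (C25cl48) stimulated with 4.0 ng/ml human IFN-beta and dosed with compound in a 12-point 1:3 titration (top final 46 uM). After 24 hrs at 37 C, HiBiT lytic luminescence or CellTiter Glo ATP read out.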

NIH3T3 = assay: qHTS assay to identify novel small-molecules to repurpose for Merkel cell carcinoma treatment (AID 1296009); conditions: MCC and control cell lines, CellTiter-Glo viability, 72 h; at 44.8 µM (top of the series) unless noted; further: nearly all actives have a fitted effect of over 60% in size
How it was run: as §1

[3] = at 46.1 µM (top of the series), tumour line C
[4] = at 45.9 µM (top of the series), tumour line B
[5] = at 45.9 µM (top of the series), tumour line D
Potency means the concentration at half of the fitted maximal effect.

CCCCCCCCOc1ccccc1C(=O)Nc1ccc(C(=O)OCC[N+](C)(CC)CC)cc1
inactive: Potency (C33A) | Potency (Es-2) | Potency (HeLa) | Potency (Hek293T) | Potency (JEG-3) | Potency (OV90) | Potency (Tov-21-G) | Potency (Tov112D) | activity, negative = cell killing [1, 3] -98.5%
active: Potency (MKL-2) 16.6 µM and 5.96 µM | Potency (UISO) 15 µM | Potency (WaGa) 29.9 µM | Potency ([1]; tumour line A) 14.1 µM | Potency ([1]; tumour line B) 17.8 µM

COc1c2occc2cc2ccc(=O)oc12
inactive: Potency (C33A) | Potency (CAOV3) | Potency (CASKI) | Potency (Es-2) | Potency (HeLa) | Potency (JEG-3) | Potency (OV90) | Potency (PA-1) | Potency (SKOV3) | Potency (Tov-21-G) | Potency (Tov112D) | activity, negative = cell killing [1, 4] -22.6% | activity, negative = cell killing [1, 5] -10.6% | activity, negative = cell killing [1, 3] -21.4% | Potency (astro)

N=C(N)c1ccc2cc(OC(=O)c3ccc(N=C(N)N)cc3)ccc2c1
inactive: Potency (MKL-1) | Potency (UISO) | Potency (C33A) | Potency (CAOV3) | Potency (CASKI) | Potency (Es-2) | Potency (HeLa) | Potency (Hek293T) | Potency (JEG-3) | Potency (OV90) | Potency (PA-1) | Potency (Tov-21-G) | Potency (Tov112D) | activity, negative = cell killing [1, 4] -0.17% | activity, negative = cell killing [1, 5] -17% | activity, negative = cell killing [1, 3] 10% | Potency (astro)
inactive and 26.6 µM (active): Potency (WaGa)

O=Nc1c(-c2c(O)[nH]c3cc(Br)ccc23)[nH]c2ccccc12
active: Potency (MKL-2) 16.6 µM | Potency (UISO) 0.059 µM | Potency [2] 22.2 µM

Oc1ccc(-c2nc(-c3ccc(F)cc3)c(-c3ccncc3)[nH]2)cc1
inactive: outcome (NIH3T3) | Potency (UISO)
active: Potency (MKL-2) 20.9 µM

Cc1cccc(C)c1OCC(=O)N[C@@H](Cc1ccccc1)[C@@H](O)C[C@H](Cc1ccccc1)NC(=O)[C@H](C(C)C)N1CCCNC1=O
inactive: Potency (C33A) | Potency (CASKI) | Potency (Es-2) | Potency (HeLa) | Potency (Hek293T) | Potency (JEG-3) | Potency (OV90) | Potency (PA-1) | Potency (SKOV3) | Potency (Tov-21-G) | Potency (Tov112D) | Potency (astro)

CCCS(=O)c1ccc2nc(NC(=O)OC)[nH]c2c1 (centres undefined)
active: Potency (PA-1) 14.1 µM | Potency (Tov112D) 8.91 µM
inactive: Potency (MKL-1) | Potency (C33A) | Potency (CAOV3) | Potency (CASKI) | Potency (Es-2) | Potency (JEG-3) | Potency (OV90)

CC(C)[N+]1(C)[C@@H]2CC[C@H]1CC(OC(=O)C(CO)c1ccccc1)C2 (some centres undefined)
inactive: Potency (MKL-1) | outcome (NIH3T3) | Potency (UISO) | activity, negative = cell killing [1, 4] -10.3% and -8.73% | activity, negative = cell killing [1, 5] -5.23% and -7.38% | activity, negative = cell killing ([1]; at 46 µM (top of the series), tumour line A) -16.8% | activity, negative = cell killing [1, 3] 14% and -28.4% | Potency (astro)
active: Potency (WaGa) 18.7 µM

COC1=C(OC)C(=O)C(CCCCCCCCCCO)=C(C)C1=O
active: Potency (MKL-1) 15 µM
inactive: outcome (NIH3T3) | Potency (CAOV3) | Potency (CASKI) | Potency (HeLa) | Potency (OV90) | Potency (SKOV3) | Potency (Tov-21-G) | activity, negative = cell killing [1, 4] -9.04% | activity, negative = cell killing [1, 3] 1.43%

CN1C(C(=O)Nc2ccccn2)=C(O)c2sccc2S1(=O)=O
inactive: Potency (C33A) | Potency (CAOV3) | Potency (CASKI) | Potency (Es-2) | Potency (HeLa) | Potency (Hek293T) | Potency (JEG-3) | Potency (OV90) | Potency (PA-1) | Potency (SKOV3) | Potency (Tov-21-G) | Potency (Tov112D) | activity, negative = cell killing ([1]; at 20 µM (top of the series), tumour line C) 2.25% | activity, negative = cell killing ([1]; at 21.2 µM (top of the series), tumour line B) -11.7% | activity, negative = cell killing ([1]; at 21.2 µM (top of the series), tumour line D) -11.3% | Potency (astro)

OC(CN1CCN(c2cccc(Cl)c2)CC1)C(c1ccccc1)c1ccccc1 (centres undefined)
inactive: Potency (MKL-1) | outcome (NIH3T3) | Potency (UISO) | Potency (WaGa) | Potency (C33A) | Potency (CASKI) | Potency (HeLa) | Potency (Hek293T) | Potency (JEG-3) | Potency (OV90) | Potency (PA-1) | Potency (SKOV3) | Potency (Tov-21-G) | Potency (Tov112D)

CCCCC(CC)COC(=O)C(C#N)=C(c1ccccc1)c1ccccc1 (centres undefined)
inactive: Potency (MKL-1) | outcome (NIH3T3) | Potency (WaGa) | Potency (C33A) | Potency (CASKI) | Potency (Es-2) | Potency (HeLa) | Potency (Hek293T) | Potency (JEG-3) | Potency (OV90) | Potency (PA-1) | Potency (SKOV3) | Potency (Tov-21-G) | Potency (Tov112D) | activity, negative = cell killing [1, 3] -18.1% | Potency (astro)
active: Potency ([1]; tumour line A) 7.08 µM | Potency ([1]; tumour line D) 10 µM

CC(=O)N1CCN(c2ccc(OC[C@H]3CO[C@](Cn4ccnc4)(c4ccc(Cl)cc4Cl)O3)cc2)CC1
inactive: Potency (astro)

CN(C)C(=O)[C@H](O)[C@H](Cc1ccccc1)NC(=O)c1cc2cc(Cl)ccc2[nH]1
active: Potency (UISO) 4.18 µM
inactive: Potency (MKL-2) | outcome (NIH3T3) | Potency (WaGa) | Potency (C33A) | Potency (CAOV3) | Potency (CASKI) | Potency (Es-2) | Potency (HeLa) | Potency (JEG-3) | Potency (OV90) | Potency (PA-1) | Potency (SKOV3) | Potency (Tov-21-G) | Potency (Tov112D)

CC(C)Oc1ccc2c(=O)c(-c3ccccc3)coc2c1
active: Potency (CAOV3) 22.4 µM | Potency (Es-2) 5.01 µM | Potency (HeLa) 28.2 µM | Potency (OV90) 22.4 µM | Potency (PA-1) 20 µM | Potency (Tov-21-G) 15.8 µM | Potency (Tov112D) 20 µM
